According to ChEMBL document CHEMBL1857833, “Screening and optimization of specific chemical series against human African Trypanosomiasis (HAT)”:
Values joined by “and” are separate entries in the source; they are usually repeats but may differ in a detail not shown here. Equal entries are not always repeated. Out of some 4,400 compounds screened, about 390 (8.9%) showed an effect of 50% or more. This excerpt belongs to a sample that is enriched for strong results.

Tested on: Trypanosoma brucei
Experiment: DNDI: Inhibition of Human African Trypanosomiasis, SBRI 427, in vitro at 2 ug.mL-1
Assay type: functional

Row | Structure (SMILES) | % inhibition
1 | Cc1cc(C)cc(CN/C(=N\O)c2ccc(Oc3cc(C)cc(C)c3)nc2)c1 | -3%
2 | CCN(/C(=N\O)c1cccnc1Oc1ccc2c(c1)CCCC2)C(C)C | 3%
3 | O/N=C(\NCc1cccnc1)c1ccc(Oc2ccc3oc4ccccc4c3c2)nc1 | 84%
4 | COc1ccc(-c2nc(CNCC3CCCO3)co2)cc1 (stereo not given) | -10%
5 | CN(CCC#N)Cc1coc(-c2cccc3ccccc23)n1 | 7%
6 | CCOc1cccc(-c2nc(CNCCc3cccc(OC)c3)co2)c1 | 8%
7 | COc1ccc(-c2nc(CN3CCC(C)CC3)co2)cc1 | 12%
8 | Clc1cccc(N2CCN(Cc3coc(-c4ccccc4Br)n3)CC2)c1 | 7%
9 | COCCN/C(=N\O)c1ccc(Oc2cc(C)cc(C(C)C)c2)nc1 | 17%
10 | COCC(C)N/C(=N\O)c1cccnc1Oc1ccc(OC)cc1 (stereo not given) | -10%
11 | COc1ccc(Oc2ncccc2/C(=N/O)N2C(C)CCC2C)cc1 (stereo not given) | -10%
12 | Cc1cc(Oc2ccc(/C(=N/O)NC3CCCCC3)cn2)cc(C(C)C)c1 | 17%
13 | COc1cc(CNCc2coc(-c3ccc(C(F)(F)F)cc3)n2)cc(OC)c1 | -1%
14 | CCC(C)(C)N/C(=N\O)c1ccnc(Oc2cccc3ccc(C)nc23)c1 | 51%
15 | CCCCC(CC)CNCc1coc(-c2ccc(C)cc2)n1 (stereo not given) | 10%
16 | c1ccc(-c2nccn2Cc2coc(-c3cccc4ccccc34)n2)cc1 | -1%
17 | Cc1ccc(/C(=N/O)N2CC=CC2)c(OCc2cccc(F)c2)n1 | -19%
18 | COc1cccc(CN/C(=N\O)c2ccnc(Oc3cccc4cccnc34)c2)c1 | 35%
19 | CSc1ccccc1Oc1ncccc1/C(=N/O)Nc1ccccc1 | 71%
20 | O/N=C(\NCc1ccccc1)c1ccc(Oc2c(F)c(F)cc(F)c2F)nc1 | 30%
21 | CCC(CC)N/C(=N\O)c1ccc(Oc2cccc3c2CCCC3)nc1 | 76%
22 | Cc1ccc(Oc2ncccc2/C(=N/O)NC2CCC(C)CC2)c2c1CCC2 (stereo not given) | 100%
23 | CCC(C)(C)N/C(=N\O)c1ccc(C)nc1Oc1ccc(F)c(F)c1 | 11%
24 | COc1cccc(-c2nc(CN(C)CCc3ccccc3)co2)c1 | 1%
25 | O/N=C(/c1ccc(Oc2cccc(F)c2)nc1)N1CCCCC1 | 5%

Row | Structure (SMILES) | % inhibition
26 | CC(C)(C)c1ccc(-c2nc(Cn3nc(N)cc3-c3ccccc3)co2)cc1 | 9%
27 | Cc1ccccc1-c1nc(CNCC(C)(C)CN(C)C)co1 | -8%
28 | Clc1ccccc1-c1nc(CN2CCN(c3ccccn3)CC2)co1 | 4%
29 | O/N=C(\NCc1ccncc1)c1ccc(Oc2c(F)c(F)cc(F)c2F)nc1 | 6%
30 | CCC(NCc1coc(-c2ccccc2Br)n1)c1ccccc1 (stereo not given) | -20% and -22%
31 | CCOc1ccccc1-c1nc(CN(C)c2ccc(C)cc2)co1 | -15%
32 | CCCN/C(=N\O)c1cccnc1Oc1ccccc1OCc1ccccc1 | -7%
33 | C[C@H]1C(NCc2coc(-c3ccccc3Br)n2)C[C@@H]2C[C@H]1C2(C)C (stereo not given in full) | 98%
34 | COc1ccccc1CCNCc1coc(-c2cccc3ccccc23)n1 | 43%
35 | CCc1nccn1Cc1coc(-c2cc(OC)c(OC)c(OC)c2)n1 | 9%
36 | Cc1ccc(/C(=N/O)N2CCCCCC2)c(Oc2cccc(C(C)C)c2)n1 | 14%
37 | CC1CC(C)CN(/C(=N\O)c2ccnc(Oc3cccc(C(C)C)c3)c2)C1 (stereo not given) | 58%
38 | CCOc1ccc(-c2nc(CNC3C[C@@H]4C[C@H]([C@H]3C)C4(C)C)co2)cc1 (stereo not given in full) | 78%
39 | CC(C)COc1ncccc1/C(=N/O)N1C(C)CCC1C (stereo not given) | -2%
40 | Cc1cccc(Oc2nc(C)ccc2/C(N)=N/O)c1 | -4%
41 | CC1CCC(N/C(=N\O)c2ccnc(Oc3cccc4cccnc34)c2)CC1 (stereo not given) | 95%
42 | CCN(Cc1coc(-c2ccccc2Cl)n1)c1ccc(C)cc1 | -3%
43 | CC1CCCC(NCc2coc(-c3ccccc3Br)n2)C1C (stereo not given) | 98%
44 | CC1CCCCN1CCCNCc1coc(-c2cccc3ccccc23)n1 (stereo not given) | 86%
45 | O/N=C(\NC1CCC1)c1cccnc1OCC1CCCCC1 | 99%
46 | CSc1ccccc1Oc1ncccc1/C(=N/O)N1CCOCC1 | 8%
47 | Brc1ccccc1-c1nc(CNCCN2CCCCC2)co1 | -1%
48 | CCCN/C(=N\O)c1cccnc1Oc1ccccc1 | 8%
49 | COCCN(/C(=N\O)c1ccc(Oc2ccc3oc4ccccc4c3c2)nc1)C(C)C | 7%
50 | O/N=C(\NCc1cccnc1)c1cccnc1Oc1ccc(F)cc1Cl | 14%

Row | Structure (SMILES) | % inhibition
51 | Cc1cccc(-c2nc(CNCCCn3ccnc3)co2)c1 | -8%
52 | CCc1ccc(Oc2ncccc2/C(=N/O)NCc2ccncc2)cc1 | 5%
53 | CC1CCC(C)N1/C(=N\O)c1ccc(Oc2ccc3ccccc3c2)nc1 (stereo not given) | 99%
54 | CC(NCc1coc(-c2ccc(O)cc2)n1)C1CCCCC1 (stereo not given) | 0%
55 | c1csc(-c2nc(CNCC3CCCO3)co2)c1 (stereo not given) | 2%
56 | CC1CCCCN1Cc1coc(-c2cccc3ccccc23)n1 (stereo not given) | 3%
57 | CN(Cc1ccco1)/C(=N\O)c1ccc(Oc2cc(Cl)ccc2Cl)nc1 | -12%
58 | Cc1cc(C)cc(CN/C(=N\O)c2cccnc2Oc2cccc(C)c2C)c1 | -13%
59 | Clc1ccccc1-c1nc(CNCCN2CCOCC2)co1 | 2%
60 | O/N=C(\NCC1CCCO1)c1cccnc1Oc1c(F)c(F)cc(F)c1F (stereo not given) | 1%
61 | Cc1ccc(Oc2nc(C)ccc2/C(=N/O)NCc2cc(F)cc(F)c2)c(C)c1 | 6%
62 | COc1cccc(CN/C(=N\O)c2cccnc2OCC2CCCCC2)c1 | 71%
63 | CCCN(Cc1coc(-c2cc(OC)c(OC)c(OC)c2)n1)c1ccccc1 | 1%
64 | Fc1ccc(-c2nc(CN(Cc3ccccn3)Cc3ccccn3)co2)cc1 | 48%
65 | Brc1ccccc1-c1nc(CNC23C[C@H]4C[C@@H](C2)C[C@@H](C3)C4)co1 | 48%
66 | CCc1nccn1Cc1coc(-c2cccc(OC)c2)n1 | -9%
67 | FC(F)(F)c1ccc(-c2nc(CNc3ccc(Oc4ccccc4)cc3)co2)cc1 | 4%
68 | CCC(C)(C)N/C(=N\O)c1ccc(Oc2cc(C)cc(C(C)C)c2)nc1 | 91%
69 | COCC(C)NCc1coc(-c2cccc(C)c2)n1 (stereo not given) | 19%
70 | CCOc1ccc(Oc2cc(/C(=N/O)NCC3CCCCC3)ccn2)cc1 | 33%
71 | COc1cc(C)ccc1Oc1nc(C)ccc1/C(=N/O)NCc1cc(F)cc(F)c1 | 98%
72 | CCN(C)Cc1coc(-c2cccc(F)c2)n1 | -10%
73 | CC(C)(C)c1ccc(-c2nc(CNCC3CC3)co2)cc1 | 99%
74 | CCC(CC)N/C(=N\O)c1ccc(Oc2ccc3ccccc3c2)nc1 | 32%
75 | Cc1ccc(-c2nc(CNC(c3ccccc3)c3ccccc3)co2)cc1 | -9%
